SIRT5 inh: inhibitors of human sirtuin-5 desuccinylase; Purified SirT5, succinyl-peptide AMC, trypsin-coupled fluorescence; inhibition, % at 15 µM; 330,000 compounds, 1.1% hits; AID 652115; in the data active = inhibition above about 15%
NSD2 inh: NSD2 (human) methyltransferase inhibition | inhibition, % at 12.5 µM | O96028 | 310,000 compounds, 0.54% hits | NSD2 peptide methylation, AlphaScreen, 120 min; in the data active = inhibition above about 50%
Target sequence (O96028 whole entry, looked up): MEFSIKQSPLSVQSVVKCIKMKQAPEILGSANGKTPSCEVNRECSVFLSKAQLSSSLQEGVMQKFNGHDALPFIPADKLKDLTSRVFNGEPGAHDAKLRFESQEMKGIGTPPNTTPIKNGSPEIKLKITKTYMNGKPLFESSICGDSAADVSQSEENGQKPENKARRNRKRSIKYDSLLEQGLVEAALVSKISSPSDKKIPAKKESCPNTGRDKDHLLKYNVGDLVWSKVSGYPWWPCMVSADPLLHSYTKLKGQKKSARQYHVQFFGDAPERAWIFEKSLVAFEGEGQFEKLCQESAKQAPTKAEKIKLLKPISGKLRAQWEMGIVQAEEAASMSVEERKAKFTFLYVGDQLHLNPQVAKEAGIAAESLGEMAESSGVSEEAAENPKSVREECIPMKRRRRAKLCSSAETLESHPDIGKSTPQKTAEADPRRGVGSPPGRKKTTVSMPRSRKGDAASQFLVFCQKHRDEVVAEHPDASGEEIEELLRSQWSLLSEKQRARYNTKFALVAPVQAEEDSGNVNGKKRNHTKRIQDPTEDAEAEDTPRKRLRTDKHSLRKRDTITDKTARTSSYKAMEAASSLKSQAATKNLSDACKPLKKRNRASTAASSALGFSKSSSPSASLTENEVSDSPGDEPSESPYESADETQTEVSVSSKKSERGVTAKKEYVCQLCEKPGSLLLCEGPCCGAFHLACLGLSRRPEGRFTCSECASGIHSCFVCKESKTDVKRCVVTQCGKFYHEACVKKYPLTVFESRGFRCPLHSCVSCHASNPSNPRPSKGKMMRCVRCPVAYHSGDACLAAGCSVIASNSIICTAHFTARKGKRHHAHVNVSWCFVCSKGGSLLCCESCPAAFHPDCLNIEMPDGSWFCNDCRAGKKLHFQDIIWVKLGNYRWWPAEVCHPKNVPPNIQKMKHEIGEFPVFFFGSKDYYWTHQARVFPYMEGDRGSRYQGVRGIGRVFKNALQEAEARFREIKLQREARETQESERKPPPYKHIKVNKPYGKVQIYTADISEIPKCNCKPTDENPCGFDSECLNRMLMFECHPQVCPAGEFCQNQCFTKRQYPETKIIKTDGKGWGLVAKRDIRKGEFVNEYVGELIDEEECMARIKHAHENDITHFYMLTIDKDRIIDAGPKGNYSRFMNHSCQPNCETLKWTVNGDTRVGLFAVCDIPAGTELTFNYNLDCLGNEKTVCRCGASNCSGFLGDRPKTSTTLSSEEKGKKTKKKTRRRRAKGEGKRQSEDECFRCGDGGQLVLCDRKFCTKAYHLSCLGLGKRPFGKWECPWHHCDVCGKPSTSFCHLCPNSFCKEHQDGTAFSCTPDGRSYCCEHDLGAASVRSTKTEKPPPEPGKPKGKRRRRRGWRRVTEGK
PfHsp90 yeast 2: inhibits growth of yeast expressing Plasmodium falciparum Hsp90. S. cerevisiae expressing PfHsp90, BacTiter-Glo ATP, 48 h; yeast lacking PDR1 and PDR3 efflux regulators. inhibition, % at 9.4 µM. 310,000 compounds, 0.32% hits;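 active = every replicate shows inhibition above about 80%, whatever the replicate mean, limit read from the data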;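 note: 0% = DMSO neutral controls and 100% = 20 µM radicicol positive controls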
ARNT TACC3 PPI: disruptors of human ARNT/TACC3 interaction; 390,000 compounds, 0.66% hits; AlphaScreen His-ARNT PAS-B/GST-TACC3 binding, luminescence; TACC3 fragment carries E629A point mutation; inhibition, % at 9.99 µM;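 active = mean inhibition of replicates at least 50% and at least half of replicates each reaching 50%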;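 note: 0% = complete ARNT plus TACC3 wells and 100% = ARNT alone without TACC3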
CASP6 VEID inh: caspase-6 (human) enzyme inhibition | inhibition, % at 12.5 µM | purified caspase-6, Z-VEID-R110 cleavage fluorescence | 350,000 compounds, 0.53% hits | P55212 | AID 686996;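 active = mean inhibition across replicates at least about 35%, with every replicate also reaching that limit, limit read from the data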;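 note: 0% = median of neutral control wells and 100% = no fluorescence left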
Numbers without * were called inactive; ? = inconclusive; . = no result given; ! = a repeat was not active. Compounds with a hit are over-represented: about 2.1% of the library has one in this group of screens.

SMILES | SIRT5 inh | NSD2 inh | PfHsp90 yeast 2 | ARNT TACC3 PPI | CASP6 VEID inh
Cc1ccc(F)cc1S(=O)(=O)N[C@@H]1CCN(Cc2cccc3[nH]ccc23)C1 | -3 | . | . | 14 | -1
CN(CC(=O)Nc1cccc(Cl)c1)S(=O)(=O)c1ccc2c(c1)n(C)c(=O)c(=O)n2C | 33* | 5 | 10 | 0 | 0
CO[C@@H]1CN(C)C(=O)c2cc(NC(=O)C3CCOCC3)ccc2OC[C@@H](C)N(CC2CC2)C[C@@H]1C | 1 | . | . | 0 | -12
COc1ccc(S(=O)(=O)Nc2ccc3c(c2)C(=O)N([C@H](C)CO)C[C@@H](C)[C@@H](CN(C)Cc2ccc(Oc4ccccc4)cc2)O3)cc1 | 30* | . | . | 24 | 0
CCS(=O)(=O)N1CC(=O)N2[C@H](CO)[C@H](c3ccc(C4=CCCC4)cc3)[C@@H]2C1 | -6 | . | . | . | 0
C[C@H]1CN([C@@H](C)CO)S(=O)(=O)c2ccc(C#Cc3ccncc3)cc2O[C@H]1CN(C)C(=O)C1CCC1 | 0 | . | . | 2 | 1
C=C1c2cccc(O)c2C(O)=C2C(=O)[C@]3(O)C(O)=C(C(N)=O)C(=O)[C@@H](N(C)C)[C@@H]3[C@@H](O)[C@H]12 | . | . | 9 | 61* | 94*
COc1ccc(CN2C(=O)c3cccnc3C2=O)cc1S(=O)(=O)N1CC(C)CC(C)C1 (centres undefined) | -6 | 1 | -1 | 29* | 3
COC(=O)C[C@@H]1CC[C@H](NC(=O)c2ccc3c(c2)OCO3)[C@@H](CO)O1 | -5 | . | . | . | 43*
C/C=C/c1ccc2c(c1)O[C@@H](CN(C)CC1CCOCC1)[C@H](C)CN([C@@H](C)CO)S2(=O)=O | 0 | . | . | 0 | 0
CO[C@H]1CN(C)C(=O)c2cc(NC(=O)Nc3cccc(F)c3)ccc2OC[C@H](C)N(C(C)=O)C[C@@H]1C | 2 | . | . | 30 | 4
CO[C@@H]1CN(C)C(=O)c2cc(NC(=O)c3ccc(Oc4ccccc4)cc3)ccc2OC[C@@H](C)N(C(C)=O)C[C@H]1C | 1 | . | . | 14 | 1
COCCn1c(SCCN2CCOCC2)nc2c1c(=O)[nH]c(=O)n2C | -4 | . | -8 | -3 | 36*
COc1ccc(NC(=O)Nc2ccc3c(c2)C(=O)N([C@@H](C)CO)C[C@H](C)[C@@H](CN(C)S(=O)(=O)c2cn(C)cn2)OCCCC[C@H](C)O3)cc1 | . | . | . | 1 | .
O=S(=O)(c1ccccc1)N1CCN(Cc2cccc(OCCO)c2)CC1 | 1 | . | . | -11 | 1
O=C(NCCCn1ccnc1)C(=O)NCC1OCCCN1S(=O)(=O)c1ccc(F)cc1 (centres undefined) | -1 | 0 | 10 | . | -39
Cc1ccc(S(=O)(=O)Nc2ccc3c(c2)C(=O)N([C@@H](C)CO)C[C@H](C)[C@@H](CN(C)C(=O)Nc2ccccc2)OCCCC[C@H](C)O3)cc1 | 17* | . | . | 7 | -2
Cc1ccc(N(C(=O)c2csnn2)C(C(=O)NC2CCCCC2)c2ccco2)cc1 (centres undefined) | 79* | 1 | -4 | -1 | 0
N#C[C@@H]1[C@H](c2ccccc2-c2ccccc2F)[C@@H](CO)N1C(=O)c1cccc(F)c1 | 18* | . | . | . | 1
Cc1occc1C(=O)NCc1ccccc1 | . | -2 | 12 | 1 | .
COCC(=O)N(C)C[C@@H]1Oc2ncc(C3=CCCC3)cc2C(=O)N([C@@H](C)CO)C[C@H]1C | -1 | . | . | -6 | -1
COc1ccc(C(=O)NC(=S)Nc2ccc(CN3CCOCC3)cc2)cc1Br | 16* | 2 | 2 | 5 | 0
O=C(O)c1ccccc1Nc1cc(Cl)c2nonc2c1[N+](=O)[O-] | 3 | 45 | -8 | 15 | 3
COc1ccc2c(n1)Sc1nc3ccccc3nc1N2 | -1 | 21 | 89* | 8.9* | 14
CCN1CCN(c2ncnc3c2cnn3-c2ccccc2)CC1 | -3 | . | 5 | -3 | -6
SMILES | SIRT5 inh | NSD2 inh | PfHsp90 yeast 2 | ARNT TACC3 PPI | CASP6 VEID inh
C[C@@H]1CCCCO[C@@H](CN(C)Cc2ccc3c(c2)OCO3)[C@H](C)CN([C@@H](C)CO)C(=O)c2cc(NS(=O)(=O)c3cccs3)ccc2O1 | . | . | . | 7 | .
O=C(c1ccc(NS(=O)(=O)c2ccc(F)cc2)cc1)N1CCCCCC1 | 17* | -1 | . | -3 | 3
O=C(O)/C=C/C(=O)N1Cc2cc3ccccc3nc2C1 | 5 | 0 | 1 | 23 | 54*
COc1ccc(/C=C/C(=O)OCC(=O)N2CC(=O)Nc3ccccc32)cc1S(=O)(=O)N1CCOCC1 | 0 | -1 | 21 | 2 | -2
CN1C(=O)/C(=N/OC(=O)c2ccccc2)c2ccccc21 | . | . | 137* | -8 | .
CN(C)CCN1CCN(C2CN(Cc3cn(Cc4ccccc4C(F)(F)F)nn3)S(=O)(=O)C2)CC1 (centres undefined) | 21* | . | . | . | -55
O=S1(=O)CC(N2CCCCC2)CN1Cc1ccccc1 (centres undefined) | -1 | . | . | . | -8
COc1ccc(C)cc1NC(=O)CSc1ccc(-c2sc(C)nc2C)nn1 | 1 | -1 | 4 | -4 | 0
O=C(COC(=O)c1ccc([N+](=O)[O-])o1)Nc1ncc(Cl)cc1Cl | -3 | 19 | ? | 4 | 61*
O=C(Nc1ccc2c(c1)[C@@H]1C[C@H](CC(=O)N3CCc4ccccc4C3)O[C@@H](CO)[C@@H]1O2)C1CCC1 | 0 | . | . | 0 | 1
Cc1ccc(C)c(N2CCN(C(=O)CCS(=O)(=O)c3ccc4c(c3)NC(=O)CO4)CC2)c1 | 0 | -1 | -2 | 6 | 71*
COC(=O)c1ccc2nc(-c3ccc(OC)c(OC)c3)c(Cc3ccccc3OC)n2c1 | -3 | . | . | . | 3
CS(=O)(=O)N1Cc2ccccc2CC1C(=O)O (centres undefined) | -3 | 2 | 16 | -2 | 6
COCC(=O)Nc1ccc2c(c1)[C@@H]1C[C@@H](CC(=O)NCC3CC3)O[C@@H](CO)[C@@H]1O2 | -2 | . | . | -8 | 2
CCCCCC(=O)Nc1cc(S(=O)(=O)O)cc2cc(S(=O)(=O)O)cc(O)c12 | 36* | 105* | -9 | -5 | 98*
c1coc(-c2cnc3ccccc3n2)c1 | . | 1 | . | . | 8
C[C@@H]1CN([C@H](C)CO)S(=O)(=O)c2ccc(-c3ccc(C#N)cc3)cc2O[C@@H]1CN(C)Cc1ccccn1 | 0 | . | . | 2 | .
O=C(Cc1c(F)cccc1Cl)Nc1cccc(S(=O)(=O)NC2=NCCCCC2)c1 | -2 | 1 | -4 | 2 | 0
O=C(CCS(=O)(=O)c1ccc(F)cc1)Nc1nc(-c2ccccn2)cs1 | -4 | 0 | 4 | 60* | 2
COc1cc([N+](=O)[O-])cc(/C=N/NC(=O)C(O)(c2ccccc2)c2ccccc2)c1O | . | 1 | -23 | 30 | -6
C[C@H]1CN([C@@H](C)CO)C(=O)c2cccc(NC(=O)Nc3cccc4ccccc34)c2O[C@H]1CN(C)C(=O)Nc1ccc(C(F)(F)F)cc1 | 11 | . | . | . | -2

Source: PubChem
